Drawing on ChEMBL document CHEMBL2218924, “A broad activity screen in support of a chemogenomic map for kinase signalling research and drug discovery” (Biochem J, 2013), this text covers residual activity for six molecules.

Molecules are shown by their SMILES.

Assay [1] addresses T1, Muscle, skeletal receptor tyrosine-protein kinase (Homo sapiens) (UniProt O15146).
T1 sequence (whole entry): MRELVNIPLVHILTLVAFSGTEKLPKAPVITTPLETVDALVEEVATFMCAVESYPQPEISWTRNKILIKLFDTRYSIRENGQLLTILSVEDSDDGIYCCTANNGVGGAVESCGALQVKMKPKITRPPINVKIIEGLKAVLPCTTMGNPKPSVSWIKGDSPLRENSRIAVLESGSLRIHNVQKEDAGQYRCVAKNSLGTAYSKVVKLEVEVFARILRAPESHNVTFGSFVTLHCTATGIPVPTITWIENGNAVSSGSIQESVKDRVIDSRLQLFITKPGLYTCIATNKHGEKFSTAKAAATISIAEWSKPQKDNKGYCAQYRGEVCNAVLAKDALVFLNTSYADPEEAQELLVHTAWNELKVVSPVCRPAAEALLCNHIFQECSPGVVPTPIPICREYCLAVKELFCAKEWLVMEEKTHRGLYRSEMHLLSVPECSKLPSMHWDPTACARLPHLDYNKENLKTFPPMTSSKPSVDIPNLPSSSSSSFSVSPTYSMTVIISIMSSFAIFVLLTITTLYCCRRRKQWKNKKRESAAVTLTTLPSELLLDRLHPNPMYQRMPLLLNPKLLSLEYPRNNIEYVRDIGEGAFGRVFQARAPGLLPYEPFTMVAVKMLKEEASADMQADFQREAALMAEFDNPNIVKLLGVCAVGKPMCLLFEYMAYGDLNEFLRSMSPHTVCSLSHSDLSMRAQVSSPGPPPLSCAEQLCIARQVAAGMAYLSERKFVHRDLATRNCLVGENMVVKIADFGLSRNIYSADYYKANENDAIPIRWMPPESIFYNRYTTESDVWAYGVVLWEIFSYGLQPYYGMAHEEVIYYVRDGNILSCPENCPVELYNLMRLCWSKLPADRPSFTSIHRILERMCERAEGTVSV
The following applies: at 1 µM.

In assay [2] the target is T1, Muscle, skeletal receptor tyrosine-protein kinase (Homo sapiens). The conditions noted are these: at 10 µM.
The target of assay [3] is T2, Serine/threonine-protein kinase Nek11 (Homo sapiens) (UniProt Q8NG66).
T2 sequence (whole entry): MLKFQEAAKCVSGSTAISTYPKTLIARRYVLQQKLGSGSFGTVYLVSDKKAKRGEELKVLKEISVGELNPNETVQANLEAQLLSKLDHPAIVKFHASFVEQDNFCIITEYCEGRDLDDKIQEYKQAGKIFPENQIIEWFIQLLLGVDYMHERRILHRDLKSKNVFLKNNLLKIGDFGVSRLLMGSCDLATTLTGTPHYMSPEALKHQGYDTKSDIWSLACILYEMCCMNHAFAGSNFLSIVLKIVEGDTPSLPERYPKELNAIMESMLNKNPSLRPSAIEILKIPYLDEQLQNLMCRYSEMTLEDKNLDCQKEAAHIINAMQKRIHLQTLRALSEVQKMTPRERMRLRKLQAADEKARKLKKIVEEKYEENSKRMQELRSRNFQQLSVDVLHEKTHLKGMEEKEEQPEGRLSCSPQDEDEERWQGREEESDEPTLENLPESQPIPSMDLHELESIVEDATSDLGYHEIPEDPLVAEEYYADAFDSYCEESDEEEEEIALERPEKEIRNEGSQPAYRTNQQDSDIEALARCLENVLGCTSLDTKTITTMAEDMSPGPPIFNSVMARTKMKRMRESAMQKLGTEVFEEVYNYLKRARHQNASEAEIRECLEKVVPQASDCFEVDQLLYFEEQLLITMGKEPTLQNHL
The following applies: at 1 µM.

For assay [4], the target named is T2, Serine/threonine-protein kinase Nek11 (Homo sapiens). The conditions noted are these: at 10 µM.
For assay [5], the target named is T3, Testis-specific serine/threonine-protein kinase 1 (Homo sapiens) (UniProt Q9BXA7).
T3 sequence (whole entry): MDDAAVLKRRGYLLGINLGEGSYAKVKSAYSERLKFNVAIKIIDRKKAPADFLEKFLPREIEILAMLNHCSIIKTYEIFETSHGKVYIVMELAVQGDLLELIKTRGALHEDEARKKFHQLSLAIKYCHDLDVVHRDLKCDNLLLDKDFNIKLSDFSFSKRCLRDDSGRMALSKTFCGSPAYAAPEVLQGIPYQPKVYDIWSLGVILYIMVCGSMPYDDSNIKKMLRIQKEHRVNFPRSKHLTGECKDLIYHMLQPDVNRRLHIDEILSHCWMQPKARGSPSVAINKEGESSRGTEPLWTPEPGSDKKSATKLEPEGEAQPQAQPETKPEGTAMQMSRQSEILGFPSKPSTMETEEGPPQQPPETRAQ
The following applies: at 1 µM.

For assay [6], the target named is T3, Testis-specific serine/threonine-protein kinase 1 (Homo sapiens). The following applies: at 10 µM.
Assay [7] deals with Angiopoietin-1 receptor (Homo sapiens) (UniProt Q02763). The conditions noted are these: at 10 µM.
The target of assay [8] is High affinity nerve growth factor receptor (Homo sapiens) (UniProt P04629). The following applies: at 10 µM.
Assay [9] concerns the target T4, Serine/threonine-protein kinase Nek2 (Homo sapiens) (UniProt P51955).
T4 sequence (whole entry): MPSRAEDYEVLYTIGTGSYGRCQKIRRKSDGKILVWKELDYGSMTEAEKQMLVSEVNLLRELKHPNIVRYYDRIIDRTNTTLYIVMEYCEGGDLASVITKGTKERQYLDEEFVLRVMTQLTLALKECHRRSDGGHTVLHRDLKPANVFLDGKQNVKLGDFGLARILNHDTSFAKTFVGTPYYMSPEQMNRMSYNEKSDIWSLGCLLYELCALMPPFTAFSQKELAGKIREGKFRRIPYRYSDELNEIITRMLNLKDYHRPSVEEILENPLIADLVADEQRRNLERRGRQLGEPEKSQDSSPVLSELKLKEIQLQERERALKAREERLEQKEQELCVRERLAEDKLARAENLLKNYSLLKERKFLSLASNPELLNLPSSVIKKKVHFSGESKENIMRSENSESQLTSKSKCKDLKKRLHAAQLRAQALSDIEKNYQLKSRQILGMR
The conditions noted are these: at 1 µM.

The target of assay [10] is T5, Serine/threonine-protein kinase Nek3 (Homo sapiens) (UniProt P51956).
T5 sequence (whole entry): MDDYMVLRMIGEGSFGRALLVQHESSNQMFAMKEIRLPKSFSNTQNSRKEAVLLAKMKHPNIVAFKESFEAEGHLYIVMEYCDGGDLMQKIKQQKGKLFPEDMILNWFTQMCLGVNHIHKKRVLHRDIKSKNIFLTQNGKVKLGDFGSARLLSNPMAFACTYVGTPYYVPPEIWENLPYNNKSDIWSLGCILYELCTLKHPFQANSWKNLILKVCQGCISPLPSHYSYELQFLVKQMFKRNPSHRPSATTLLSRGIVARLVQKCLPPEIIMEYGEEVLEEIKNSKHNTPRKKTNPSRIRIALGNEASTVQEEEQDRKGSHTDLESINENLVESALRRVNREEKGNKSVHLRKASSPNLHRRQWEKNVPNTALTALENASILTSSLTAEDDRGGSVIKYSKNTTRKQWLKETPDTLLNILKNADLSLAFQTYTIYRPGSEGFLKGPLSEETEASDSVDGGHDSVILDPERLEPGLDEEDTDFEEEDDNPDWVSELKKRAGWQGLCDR
The following applies: at 1 µM.

Assay [11] deals with T5, Serine/threonine-protein kinase Nek3 (Homo sapiens). The following applies: at 10 µM.
Assay [12] deals with T6, Testis-specific serine/threonine-protein kinase 2 (Homo sapiens) (UniProt Q96PF2).
T6 sequence (whole entry): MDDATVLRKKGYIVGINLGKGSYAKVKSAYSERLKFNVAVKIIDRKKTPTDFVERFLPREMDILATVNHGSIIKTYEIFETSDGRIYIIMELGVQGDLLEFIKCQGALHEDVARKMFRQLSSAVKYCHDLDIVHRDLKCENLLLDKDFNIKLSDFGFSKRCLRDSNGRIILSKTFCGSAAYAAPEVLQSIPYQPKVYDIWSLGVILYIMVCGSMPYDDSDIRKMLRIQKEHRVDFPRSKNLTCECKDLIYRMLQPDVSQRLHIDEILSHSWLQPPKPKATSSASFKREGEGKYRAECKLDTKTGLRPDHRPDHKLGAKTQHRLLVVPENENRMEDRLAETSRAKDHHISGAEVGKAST
The conditions noted are these: at 10 µM.

The target of assay [13] is Angiopoietin-1 receptor (Homo sapiens) (UniProt Q02763). The following applies: at 1 µM.
The target in assay [14] is High affinity nerve growth factor receptor (Homo sapiens) (UniProt P04629). The following applies: at 1 µM.
In assay [15] the target is BDNF/NT-3 growth factors receptor (Homo sapiens) (UniProt Q16620). The following applies: at 1 µM.
The target in assay [16] is T4, Serine/threonine-protein kinase Nek2 (Homo sapiens). The following applies: at 10 µM.
The target of assay [17] is Serine/threonine-protein kinase tousled-like 2 (Homo sapiens) (UniProt Q86UE8). The conditions noted are these: at 1 µM.
The target is the same in assay [18]. The conditions noted are these: at 10 µM.
Assay [19] addresses T7, Tyrosine-protein kinase Tec (Homo sapiens) (UniProt P42680).
T7 sequence (whole entry): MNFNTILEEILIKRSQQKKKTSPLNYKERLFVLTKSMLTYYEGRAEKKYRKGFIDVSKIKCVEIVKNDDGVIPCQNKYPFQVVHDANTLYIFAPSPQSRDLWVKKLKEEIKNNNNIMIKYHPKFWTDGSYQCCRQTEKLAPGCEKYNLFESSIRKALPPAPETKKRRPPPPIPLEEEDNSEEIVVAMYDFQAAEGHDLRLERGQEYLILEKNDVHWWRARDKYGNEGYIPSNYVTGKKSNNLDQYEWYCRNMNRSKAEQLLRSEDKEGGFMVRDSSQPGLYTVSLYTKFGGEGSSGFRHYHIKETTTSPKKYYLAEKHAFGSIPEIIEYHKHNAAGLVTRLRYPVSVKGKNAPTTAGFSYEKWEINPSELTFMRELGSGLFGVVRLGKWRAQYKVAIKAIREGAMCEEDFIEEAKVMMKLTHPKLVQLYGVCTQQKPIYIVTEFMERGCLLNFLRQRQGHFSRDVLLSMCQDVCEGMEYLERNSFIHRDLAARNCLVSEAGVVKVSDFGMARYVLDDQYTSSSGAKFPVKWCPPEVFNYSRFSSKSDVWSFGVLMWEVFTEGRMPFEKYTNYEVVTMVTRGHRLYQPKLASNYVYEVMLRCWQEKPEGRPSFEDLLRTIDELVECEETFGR
The following applies: at 10 µM.

Assay [20] deals with T7, Tyrosine-protein kinase Tec (Homo sapiens). The following applies: at 1 µM.

Usually residual activity stands for the signal under treatment as a percentage of the control signal.

Chain of Serine/threonine-protein kinase tousled-like 2 (Homo sapiens) (Q86UE8 whole entry, looked up): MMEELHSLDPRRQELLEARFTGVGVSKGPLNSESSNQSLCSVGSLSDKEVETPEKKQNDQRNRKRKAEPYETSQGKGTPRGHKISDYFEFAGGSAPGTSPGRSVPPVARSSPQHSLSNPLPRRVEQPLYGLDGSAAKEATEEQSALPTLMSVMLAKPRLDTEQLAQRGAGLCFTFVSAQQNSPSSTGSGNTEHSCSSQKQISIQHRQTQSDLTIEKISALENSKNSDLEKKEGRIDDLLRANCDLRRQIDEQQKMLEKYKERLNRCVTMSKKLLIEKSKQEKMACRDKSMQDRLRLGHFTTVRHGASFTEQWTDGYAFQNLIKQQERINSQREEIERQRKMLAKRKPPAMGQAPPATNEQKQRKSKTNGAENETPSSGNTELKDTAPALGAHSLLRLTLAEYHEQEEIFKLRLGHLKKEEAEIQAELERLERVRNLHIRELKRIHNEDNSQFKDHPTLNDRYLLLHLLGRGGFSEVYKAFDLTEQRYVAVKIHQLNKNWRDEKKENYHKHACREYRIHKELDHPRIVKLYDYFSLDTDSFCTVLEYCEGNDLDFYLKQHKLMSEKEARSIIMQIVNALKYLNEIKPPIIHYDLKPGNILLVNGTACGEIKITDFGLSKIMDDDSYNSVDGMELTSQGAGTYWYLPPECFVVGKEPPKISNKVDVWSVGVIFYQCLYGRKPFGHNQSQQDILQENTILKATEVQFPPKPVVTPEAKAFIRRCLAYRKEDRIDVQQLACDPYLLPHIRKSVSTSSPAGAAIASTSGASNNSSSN
Chain of Angiopoietin-1 receptor (Homo sapiens) (Q02763 whole entry): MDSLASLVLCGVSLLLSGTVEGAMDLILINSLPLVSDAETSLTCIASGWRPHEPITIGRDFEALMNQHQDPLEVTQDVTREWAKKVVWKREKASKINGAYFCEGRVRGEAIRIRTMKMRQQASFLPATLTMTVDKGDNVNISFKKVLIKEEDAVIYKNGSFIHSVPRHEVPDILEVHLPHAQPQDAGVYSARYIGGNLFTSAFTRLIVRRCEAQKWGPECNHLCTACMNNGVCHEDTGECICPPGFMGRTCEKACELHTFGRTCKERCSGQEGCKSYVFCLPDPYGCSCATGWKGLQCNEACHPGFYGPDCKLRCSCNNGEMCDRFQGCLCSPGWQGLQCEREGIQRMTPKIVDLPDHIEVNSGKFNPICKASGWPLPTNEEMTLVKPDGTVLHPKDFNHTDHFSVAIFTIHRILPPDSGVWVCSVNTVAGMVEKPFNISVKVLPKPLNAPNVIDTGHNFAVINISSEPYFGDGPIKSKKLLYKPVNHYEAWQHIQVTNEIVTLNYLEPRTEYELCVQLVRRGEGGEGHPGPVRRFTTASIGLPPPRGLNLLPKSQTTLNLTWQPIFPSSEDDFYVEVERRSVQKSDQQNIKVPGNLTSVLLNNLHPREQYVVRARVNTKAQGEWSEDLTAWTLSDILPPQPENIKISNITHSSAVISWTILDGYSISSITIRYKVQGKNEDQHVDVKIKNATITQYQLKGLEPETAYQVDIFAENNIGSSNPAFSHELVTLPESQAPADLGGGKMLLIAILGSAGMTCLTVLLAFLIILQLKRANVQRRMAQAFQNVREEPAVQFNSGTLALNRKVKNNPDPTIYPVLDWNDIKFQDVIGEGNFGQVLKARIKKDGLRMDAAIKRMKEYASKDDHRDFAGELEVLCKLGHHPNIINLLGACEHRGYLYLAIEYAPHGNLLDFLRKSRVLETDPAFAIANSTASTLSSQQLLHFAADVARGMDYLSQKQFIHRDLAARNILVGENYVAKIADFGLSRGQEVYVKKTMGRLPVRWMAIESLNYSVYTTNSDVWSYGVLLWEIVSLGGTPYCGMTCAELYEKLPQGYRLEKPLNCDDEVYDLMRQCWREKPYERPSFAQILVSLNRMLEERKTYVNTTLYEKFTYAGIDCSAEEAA
Chain of BDNF/NT-3 growth factors receptor (Homo sapiens) (Q16620 32-822 limits assumed): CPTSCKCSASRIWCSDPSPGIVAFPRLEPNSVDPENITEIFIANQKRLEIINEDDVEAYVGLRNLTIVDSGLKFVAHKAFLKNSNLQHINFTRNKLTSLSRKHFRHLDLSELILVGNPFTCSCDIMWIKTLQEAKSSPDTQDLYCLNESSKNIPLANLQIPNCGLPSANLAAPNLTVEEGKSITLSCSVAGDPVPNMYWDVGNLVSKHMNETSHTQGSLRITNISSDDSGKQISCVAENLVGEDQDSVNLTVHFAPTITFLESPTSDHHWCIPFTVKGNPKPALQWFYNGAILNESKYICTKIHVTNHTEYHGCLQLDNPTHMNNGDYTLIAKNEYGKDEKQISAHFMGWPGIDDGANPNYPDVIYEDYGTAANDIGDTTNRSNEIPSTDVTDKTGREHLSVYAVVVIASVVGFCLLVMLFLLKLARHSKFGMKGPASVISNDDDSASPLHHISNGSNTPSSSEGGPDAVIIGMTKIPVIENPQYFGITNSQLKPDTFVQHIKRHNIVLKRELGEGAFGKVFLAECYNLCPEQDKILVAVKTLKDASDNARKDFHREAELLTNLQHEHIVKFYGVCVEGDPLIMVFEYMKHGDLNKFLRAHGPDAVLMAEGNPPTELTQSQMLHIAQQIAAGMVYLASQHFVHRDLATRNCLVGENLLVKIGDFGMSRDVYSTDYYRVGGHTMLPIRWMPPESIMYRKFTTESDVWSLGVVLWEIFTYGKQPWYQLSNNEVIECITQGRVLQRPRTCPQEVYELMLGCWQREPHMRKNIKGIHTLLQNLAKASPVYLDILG
Chain of High affinity nerve growth factor receptor (Homo sapiens) (P04629 33-796 limits assumed): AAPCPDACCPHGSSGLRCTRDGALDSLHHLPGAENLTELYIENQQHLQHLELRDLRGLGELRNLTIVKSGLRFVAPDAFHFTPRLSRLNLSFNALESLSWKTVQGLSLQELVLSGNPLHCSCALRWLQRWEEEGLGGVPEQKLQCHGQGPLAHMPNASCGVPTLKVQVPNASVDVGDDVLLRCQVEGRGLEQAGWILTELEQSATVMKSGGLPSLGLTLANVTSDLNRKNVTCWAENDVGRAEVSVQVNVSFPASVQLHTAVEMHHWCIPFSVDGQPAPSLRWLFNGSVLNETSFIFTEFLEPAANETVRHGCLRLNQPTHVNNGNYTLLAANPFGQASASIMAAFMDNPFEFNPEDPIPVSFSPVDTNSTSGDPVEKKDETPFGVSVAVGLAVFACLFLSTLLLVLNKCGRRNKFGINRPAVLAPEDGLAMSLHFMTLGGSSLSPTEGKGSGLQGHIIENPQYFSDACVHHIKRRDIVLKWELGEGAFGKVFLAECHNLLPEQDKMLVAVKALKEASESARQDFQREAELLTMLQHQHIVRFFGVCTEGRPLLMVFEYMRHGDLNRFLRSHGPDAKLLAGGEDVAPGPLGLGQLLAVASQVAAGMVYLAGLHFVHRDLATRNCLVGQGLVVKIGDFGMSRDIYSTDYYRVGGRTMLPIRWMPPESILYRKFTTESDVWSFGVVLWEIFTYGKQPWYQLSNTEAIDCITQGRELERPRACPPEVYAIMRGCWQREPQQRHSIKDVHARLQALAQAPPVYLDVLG

As to `O=S(=O)(NCCNC/C=C/c1ccc(Br)cc1)c1cccc2cnccc12`, the residual activity amounted to 81% in [1]; 76% in assay [2]; 69% in assay [3]; 69% in [4]; 100% in [5]; 67% in [6]. The residual activity was determined as 69% in [7] and 78% in assay [8].

As for `O=C(Nc1nc2ccccc2n1CCN1CCOCC1)c1cccc([N+](=O)[O-])c1`, the residual activity in [3] was 84%; in [4], 74%; in assay [9], 75%; in [10], 106%; in assay [11] it was 85%; in assay [12], 87%. Also, the residual activity worked out at 80% in [13]; 40% in assay [7]; 20% in assay [14]; 29% in assay [8]; 46% in [15].

For the molecule `CN([C@@H](Cc1ccc(OS(=O)(=O)c2cccc3cnccc23)cc1)C(=O)N1CCN(c2ccccc2)CC1)S(=O)(=O)c1cccc2cnccc12`, the residual activity is 115% in assay [1]; 99% in assay [10]; 99% in assay [11]; 72% in [7]; 79% in assay [15].

Regarding `CC(C)N(CCC(=O)c1ccc2ccccc2c1)Cc1ccccc1`, the residual activity in assay [1] was found to be 87%; in assay [2] it was 79%; in assay [9], 81%; in assay [16] it was 88%; in [17], 86%; in assay [18] it was 80%. The residual activity in assay [5] was 81%; in assay [6] it was 78%; in assay [19], 73%.

Take `O=C(Nc1ccc(Cl)cc1)c1ccccc1NCc1ccncc1`: the residual activity was 79% in assay [7] and 117% in assay [15].

As for `Nc1ncnc2[nH]nc(Nc3ccc(F)cc3)c12`, the residual activity is 76% in assay [2]; 57% in assay [3]; 42% in [4]; 82% in [10]; 81% in assay [11]; 105% in assay [17]. The residual activity in assay [5] was found to be 108%; in assay [20] it was 82%; in assay [19], 21%; in assay [13] it was 104%; in assay [7] it was 79%; in assay [14], 78%. The residual activity turned out to be 40% in assay [8] and 123% in assay [15].
